High-throughput results deposited in PubChem by National Center for Advancing Translational Sciences (NCATS).
Pf growth 96h – P. falciparum growth inhibition at 96 hours; P. falciparum luciferase reporter growth, 96 h; Potency, µM (doses to about 28.7 µM), hits mostly inhibitors; 320,000 compounds, 6.9% hits
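Infected RBCs, 2% Hct / 0.05% parasitemia final; luciferase-reporter P. falciparum; cpd 96 h, 37 C, 5% CO2; luciferase detection reagent; luminescence.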
AMA1 RON2 block – inhibitors of Plasmodium falciparum AMA1-RON2 interaction. AID 720542. Potency, µM (doses to about 58.2 µM), actives largely listed as inhibitors. AlphaScreen AMA1-biotinylated RON2 peptide binding. 360,000 compounds, 0.2% hits; further: nearly all actives have a fitted effect of over 45% in size
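AMA1 (3D7) with his tag at 25 nM final met compounds first, then biotinylated RON2 peptide at 25 nM; detection used donor plus acceptor beads, 10 µg/mL apiece, read by AlphaScreen after 30 min at room temperature.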
Pf growth 48h – inhibits P. falciparum growth in the first generation, 48 h. Potency, µM (doses to about 28.7 µM), actives largely listed as inhibitors. 310,000 compounds, 5.9% hits. P. falciparum luciferase growth in erythrocytes, 48 h
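Read-out is firefly luciferase luminescence from an integrated reporter in P. falciparum, so falling signal marks reduced parasite growth. Infected erythrocytes were at 2% hematocrit and 0.1% parasitemia (final) in Albumax-supplemented RPMI 1640.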
HCV inh – inhibitors of hepatitis C virus infection; Huh7.5.1 HCVcc-Cre infection, luciferase reporter, 44 h; Potency, µM (series often up to 41.8 µM), most hits filed as inhibitors; 340,000 compounds, 3.4% hits
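HCVcc-Cre virus at an moi near 0.5 was added right after compound to cells cultured 4 h from seeding (1,000 cells/well). Luciferase activity was determined 44 h later, 15 min after substrate addition at RT.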
Large screens that a line does not name were inactive. An excerpt weighted towards active compounds, which were near 11% of everything screened. The call rests on the fitted dose curve; in most records, active means well fitted curve in the direction sought with a large enough effect; inconclusive means small, poorly fitted or top-dose-only effect, or another doubt; inactive means no such curve, though single readings can be large; an effect the other way counts as inactive or inconclusive.

COc1ccc(F)c(CN2CCC(CO)(Cc3cccc(C(F)(F)F)c3)CC2)c1	Pf growth 48h inconclusive
O=C(Nc1ccc2nc(-c3ccc4nc[nH]c4c3)[nH]c2c1)c1cccs1	Pf growth 96h inconclusive, AMA1 RON2 block inconclusive, Pf growth 48h 2.6µM
CCOC(=O)N1CCN(C(=O)/C=C/c2cccc([N+](=O)[O-])c2)CC1	Pf growth 96h inconclusive
COc1ccccc1NS(=O)(=O)c1cc(NC(=O)c2[nH]c(C)c(C(C)=O)c2C)ccc1N1CCOCC1	Pf growth 96h inconclusive, Pf growth 48h 7.38µM, HCV inh inconclusive
Cc1cc(Nc2ccccc2)nn1C(=O)c1ccc(Br)cc1	HCV inh 14.1µM (no result: Pf growth 96h)
O=C(CCNC(=O)c1ccco1)Nc1ccccc1OC(F)F	none
COc1c(Cl)cc(Cl)cc1/C=N/NC(=O)c1nnn(-c2nonc2N)c1CN1CCC(C)CC1	Pf growth 48h inconclusive, HCV inh inconclusive
Cc1c(N=C/C=C2\N(C)c3ccccc3C2(C)C)c(=O)n(-c2ccccc2)n1C	Pf growth 96h 4.15µM
Cc1cccc(NC(=O)CC23CC4CC(C2)CC(n2nnc(C)n2)(C4)C3)c1	Pf growth 96h 13.1µM, Pf growth 48h inconclusive
COc1ccc(NS(=O)(=O)c2cc(NC(=O)CCNC(C)=O)ccc2N2CCOCC2)cc1	none
O=c1oc2cc(Br)ccc2n1Cc1ccccc1	none
O=C(CCc1ccncc1)N1CCCC(Nc2ccc(F)c(F)c2)C1 (stereo not given)	Pf growth 96h 13.1µM
CC(C)C[C@H](NC(=O)c1nc[nH]c1C(=O)NCC(=O)OC(C)(C)C)C(=O)OC(C)(C)C	Pf growth 96h inconclusive, Pf growth 48h inconclusive
COc1ccc(Cn2nnc3c(=O)[nH]c(C4CCCN(C(=O)c5ccccc5)C4)nc32)cc1 (stereo not given)	Pf growth 96h 12µM, Pf growth 48h inconclusive, HCV inh inconclusive
CC(C)c1ccc(S(=O)(=O)/N=C2/C=CC(=O)c3ccccc32)cc1	Pf growth 48h 8.3µM (no result: AMA1 RON2 block, HCV inh)
OCCNCc1c(OCc2ccc(Cl)cc2)ccc2ccccc12	HCV inh 11µM
O=C1C(c2ccccc2)C(c2ccccc2)NC(c2ccccc2)C1c1ccccc1 (stereo not given)	Pf growth 48h 1.9µM
CC1CCN(Cc2c(C(=O)O)nnn2-c2nonc2N)CC1	Pf growth 96h 1.5µM
COc1ccccc1NS(=O)(=O)c1cc(NC(=O)c2ccc(=O)[nH]c2)ccc1N1CCOCC1	Pf growth 96h 11.7µM, Pf growth 48h inconclusive, HCV inh inconclusive
O=c1c(Cl)c(NCc2ccccc2)cnn1C12CC3CC(CC(C3)C1)C2	Pf growth 96h 10µM, Pf growth 48h inconclusive
O=C(O)C1CCN(S(=O)(=O)c2ccc(N3CCOCC3)c([N+](=O)[O-])c2)CC1	none
COc1ccc(OC)c(CN2CCN(Cc3cc(OC)c(OC)c(OC)c3)CC2)c1	Pf growth 96h 13.1µM, AMA1 RON2 block inconclusive
CC/C(=N\N1CCCCC1)c1c(O)[nH]c(=O)[nH]c1=O	none
Cc1ccccc1CNC(=O)c1ccc2nc([C@@H]3O[C@H](CO)[C@H](O)[C@H](O)[C@H]3O)[nH]c2c1	none (no result: Pf growth 96h, Pf growth 48h, HCV inh)
CCCCc1ccc(NC(=O)CSc2nc(=O)n(CCN3CCOCC3)c3c2CCC3)cc1	Pf growth 96h inconclusive, HCV inh inconclusive
CCOC(=O)CSC1=C(C#N)C(c2ccco2)C(C(=O)Nc2cccc(C(F)(F)F)c2)=C(C)N1 (stereo not given)	Pf growth 48h 10µM, HCV inh inconclusive
O=C(O)c1ccc2c(=O)n3c(nc2c1)/C(=C/c1cccc(Cl)c1Cl)CCCC3	Pf growth 96h 12µM
CC(=O)N1c2ccc(S(=O)(=O)N3CCCC3)cc2CC1C(=O)NCc1ccc(N(C)C)cc1 (stereo not given)	Pf growth 96h 6.6µM
CCC(C)NC(=O)C1CCC(CNS(=O)(=O)c2ccc3c(c2)CC(C)N3C(C)=O)CC1 (stereo not given)	none
CCCCCC(=O)N1CCN(c2ccc(C(C)=O)cc2F)CC1	Pf growth 96h 7.38µM
Cc1cc(Br)c2nc3c(c(C(=O)O)c2c1)CCCCC3	Pf growth 96h 8.28µM
CC(=O)N1CCN(C2=Nc3cccc4cccc2c34)CC1	HCV inh 11µM (no result: Pf growth 96h, Pf growth 48h)
COc1cccc(-c2nn3c(-c4cc(C)[nH]n4)nnc3s2)c1	Pf growth 96h 10µM (no result: Pf growth 48h)
O=C(NNS(=O)(=O)c1ccccc1)C(O)(c1ccccc1)c1ccccc1	none
